Experiment [1] in a line: qHTS for Inhibitors of Plasmodium falciparum (DD2) proliferation (AID 504314).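 Further: parasite DNA measured by SYBR Green fluorescence after red cell lysis.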 In a few lines: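 SYBR Green DNA-fluorescence growth assay: infected RBCs at 0.3% parasitemia, 2.5% hematocrit, 72 h compound exposure, 37C, 5% CO2; overnight lysis with dye at RT; normalized to 0.29 uM artemisinin and vehicle.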
For orientation: Quantitative high-throughput screening tests each substance at several concentrations.

Experiment [2] can be described thus: qHTS for Inhibitors of Plasmodium falciparum (GB4) proliferation (AID 504315). Further: nearly all actives have a fitted effect of over 50% in size. Further: potency means the concentration at half of the fitted maximal effect. In a few lines:
(§1)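 Parasite growth measured as SYBR Green DNA fluorescence (ex 485, em 535 nm) after overnight lysis following 72 h culture at 37 °C, 0.3% parasitemia, 2.5% hematocrit. Values normalized against DMSO and 0.29 uM artemisinin controls, with plate-stack correction.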

Experiment [3] can be described thus: qHTS for Inhibitors of Plasmodium falciparum (HB3) proliferation (AID 504318). Further: nearly all actives have a fitted effect of over 60% in size. The gist of the method: as §1
The nature of experiment [4]: qHTS for Inhibitors of Plasmodium falciparum (CP250) proliferation (AID 504320). The gist of the method:
as §1

A short description of experiment [5]: qHTS for Inhibitors of Plasmodium falciparum (7G8) proliferation (AID 504316). Further: series mostly up to about 6.7 µM; nearly all actives have a fitted effect of over 65% in size. In a few lines:
as §1

The target in experiment [6] is Mitogen-activated protein kinase 10 (Mus musculus) (UniProt Q61831). The experiment is described as follows: JNK3 AlphaScreen Assay (AID 530; active means well fitted curve in either direction with a large enough effect, not every such curve was filed as active;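 further: kinase came from lysate of stimulated human HepG2 cells; signal reports phosphorylation of biotinylated GST-cJun 1-79 at Ser73 with 10 µM ATP; series mostly up to about 57 µM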). In a few lines:
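HepG2 lysate (IL-1b/TNFa pre-activated) + biotin-GST-cJun 1-79 + anti-pSer73 cJun; cpd titration, 15 min RT; ATP 10 uM start; Tris pH 7.6, MgCl2, DTT, vanadate; beads in EDTA buffer; AlphaScreen.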
On the technique in general: Alpha assays give light when donor and acceptor beads are brought close together.

Experiment [7] addresses 3',5'-cyclic-AMP phosphodiesterase 4B (Homo sapiens) (UniProt Q07343). The experiment is described as follows: qHTS Assay for Inhibitors of PDE-IV (AID 607; active means well fitted activation curve with a large enough effect in the main read-out, with a control signal flat, not every such curve was filed as active). The gist of the method: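 The readout is membrane depolarisation from a cAMP-sensing CNG channel, detected with a potential dye at ex 535/em 590. Cells were HEK293-derived (endogenous PDE-IV) at 1000 cells/well, titrated up to 22.9 uM final.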

Experiment [8] deals with Cytochrome P450 2C9 (Homo sapiens) (UniProt P11712). The experiment is described as follows: qHTS Assay for Inhibitors and Substrates of Cytochrome P450 2C9 (AID 883). Further: nearly all actives have a fitted effect of over 60% in size. The gist of the method:
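Human CYP2C9 (10nM) with Luciferin-H at 100uM (its KM) in 25mM KPO4; compound preincubated 10 min at 37C, then NADPH regeneration for 60 min at 37C. Luciferin read by luminescence after detection reagent; normalized to 57uM sulphaphenazole as full inhibition.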

Experiment [9] deals with Cytochrome P450 2D6 (Homo sapiens) (UniProt P10635). The experiment is described as follows: qHTS Assay for Inhibitors and Substrates of Cytochrome P450 2D6 (AID 891).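 Further: luciferin methyl ether substrate demethylated by CYP2D6 with NADPH regeneration; nearly all actives have a fitted effect of over 60% in size.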 The gist of the method: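 Luminescent read-out of luciferin formed by 5 nM human CYP2D6 demethylating 30 uM Luciferin-ME EGE (Km level) over 60 min at room temperature after NADPH regeneration addition. Data normalized to full inhibition by 1.43 uM quinidine.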
Sequence of Cytochrome P450 2D6 (Homo sapiens) (P10635 whole entry, looked up): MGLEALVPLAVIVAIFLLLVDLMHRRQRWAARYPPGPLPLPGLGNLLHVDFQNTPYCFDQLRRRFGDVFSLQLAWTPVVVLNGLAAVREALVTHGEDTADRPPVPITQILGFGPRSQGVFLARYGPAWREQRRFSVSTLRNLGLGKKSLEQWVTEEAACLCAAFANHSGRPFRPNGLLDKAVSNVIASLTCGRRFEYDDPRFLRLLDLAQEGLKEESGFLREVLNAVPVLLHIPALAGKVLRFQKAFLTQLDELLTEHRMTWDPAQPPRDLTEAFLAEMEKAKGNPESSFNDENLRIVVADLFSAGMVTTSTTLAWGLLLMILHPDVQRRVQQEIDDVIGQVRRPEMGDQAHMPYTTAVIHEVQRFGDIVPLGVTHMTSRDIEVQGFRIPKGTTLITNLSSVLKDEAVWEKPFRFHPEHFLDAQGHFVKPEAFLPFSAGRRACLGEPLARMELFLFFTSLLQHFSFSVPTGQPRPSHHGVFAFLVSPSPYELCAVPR

Experiment [10] deals with Cytochrome P450 2C19 (Homo sapiens) (UniProt P33261). The experiment is described as follows: qHTS Assay for Inhibitors and Substrates of Cytochrome P450 2C19 (AID 899). Further: nearly all actives have a fitted effect of over 60% in size. The gist of the method:
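5 nM human CYP2C19 with 10uM Luciferin-H EGE (at KM) in 50mM KPO4, compound preincubated 10 min at 37C, then NADPH regeneration for 60 min at 37C. Luciferin read by luminescence after detection reagent; normalized to 57uM ketoconazole as full inhibition.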

The results in this text go back to PubChem BioAssay (NCATS).

Each structure is given as a SMILES string. Inconclusive results are not listed. Calls of active or inactive are those of the source. Unless noted, the call rests on the fitted dose curve; in most records, active means well fitted curve in the direction sought with a large enough effect; inconclusive means small, poorly fitted or top-dose-only effect, or another doubt; inactive means no such curve, though single readings can be large; an effect the other way counts as inactive or inconclusive.

Sequence of 3',5'-cyclic-AMP phosphodiesterase 4B (Homo sapiens) (Q07343 whole entry, looked up): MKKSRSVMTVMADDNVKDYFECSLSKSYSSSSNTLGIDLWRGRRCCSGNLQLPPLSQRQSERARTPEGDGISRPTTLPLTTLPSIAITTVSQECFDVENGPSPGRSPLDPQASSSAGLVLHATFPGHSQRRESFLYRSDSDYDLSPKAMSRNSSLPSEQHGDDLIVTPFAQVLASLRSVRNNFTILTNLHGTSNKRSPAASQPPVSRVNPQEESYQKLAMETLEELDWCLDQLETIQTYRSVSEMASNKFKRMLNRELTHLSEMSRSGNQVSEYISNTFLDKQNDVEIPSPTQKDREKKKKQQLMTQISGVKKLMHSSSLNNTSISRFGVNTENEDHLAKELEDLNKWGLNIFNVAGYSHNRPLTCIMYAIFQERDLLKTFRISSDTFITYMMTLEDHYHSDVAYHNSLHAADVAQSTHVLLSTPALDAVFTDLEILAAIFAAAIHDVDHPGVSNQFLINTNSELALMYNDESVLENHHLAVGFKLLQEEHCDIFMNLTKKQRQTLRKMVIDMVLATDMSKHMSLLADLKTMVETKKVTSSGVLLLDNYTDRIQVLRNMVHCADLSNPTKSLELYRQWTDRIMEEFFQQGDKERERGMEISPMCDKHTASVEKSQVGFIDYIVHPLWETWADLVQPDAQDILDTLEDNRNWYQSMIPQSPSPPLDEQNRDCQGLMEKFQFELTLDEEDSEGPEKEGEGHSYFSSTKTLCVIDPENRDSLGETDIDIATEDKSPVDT
Sequence of Cytochrome P450 2C19 (Homo sapiens) (P33261 whole entry, looked up): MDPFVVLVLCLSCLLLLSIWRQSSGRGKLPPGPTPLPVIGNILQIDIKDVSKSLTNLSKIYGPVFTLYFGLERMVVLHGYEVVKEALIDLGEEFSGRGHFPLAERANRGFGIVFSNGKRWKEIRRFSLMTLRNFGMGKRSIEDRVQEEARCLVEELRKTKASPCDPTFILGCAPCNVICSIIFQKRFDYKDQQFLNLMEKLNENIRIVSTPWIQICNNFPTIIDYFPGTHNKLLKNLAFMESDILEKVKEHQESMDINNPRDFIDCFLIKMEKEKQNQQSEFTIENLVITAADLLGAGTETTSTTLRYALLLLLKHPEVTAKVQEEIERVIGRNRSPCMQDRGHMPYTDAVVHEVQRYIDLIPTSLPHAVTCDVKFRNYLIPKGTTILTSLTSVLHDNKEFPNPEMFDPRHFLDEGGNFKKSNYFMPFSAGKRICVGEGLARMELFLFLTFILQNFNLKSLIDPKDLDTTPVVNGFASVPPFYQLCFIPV
Sequence of Cytochrome P450 2C9 (Homo sapiens) (P11712 whole entry, looked up): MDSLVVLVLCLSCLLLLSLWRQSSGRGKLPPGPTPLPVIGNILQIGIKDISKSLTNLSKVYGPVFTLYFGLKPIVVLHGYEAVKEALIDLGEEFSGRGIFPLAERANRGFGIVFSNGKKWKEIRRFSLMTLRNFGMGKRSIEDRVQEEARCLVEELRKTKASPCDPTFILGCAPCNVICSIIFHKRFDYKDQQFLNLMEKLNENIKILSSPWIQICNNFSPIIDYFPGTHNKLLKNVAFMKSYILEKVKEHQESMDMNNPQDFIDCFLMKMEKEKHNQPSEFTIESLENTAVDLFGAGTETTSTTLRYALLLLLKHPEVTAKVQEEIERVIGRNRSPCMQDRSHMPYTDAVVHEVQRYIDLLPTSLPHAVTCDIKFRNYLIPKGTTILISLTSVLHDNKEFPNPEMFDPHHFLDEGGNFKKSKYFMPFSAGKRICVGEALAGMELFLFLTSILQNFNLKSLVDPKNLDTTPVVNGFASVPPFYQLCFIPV

Turning to `COC(=O)CCCC1=CC2=CC(=O)C(C)(OC(=O)c3cccs3)C(=O)C2=CN1c1cccc(C#N)c1` (configuration not stated), the Potency entry in [1], in experiment [2], in experiment [3] and in experiment [4] was “inactive” throughout.
`CC(C)OCCCN1C=C2C(=O)C(C)(OC(=O)CCc3ccccc3)C(=O)C=C2C=C1c1ccc(C#N)cc1` (configuration not stated): the Potency result in experiment [1], in experiment [2] and in experiment [4] was “inactive” throughout.
For the compound `CCN1C(=O)NC(c2ccc(Br)cc2)C(C(=O)OC)=C1C` (configuration not stated), the Potency result in experiment [1], in [2] and in [4] was “inactive” throughout.
`CC1(OC(=O)CCc2ccccc2)C(=O)C=C2C=C(c3ccc(C#N)cc3)N(CCc3ccccn3)C=C2C1=O` (configuration not stated): the Potency entry in experiment [1], in [2] and in experiment [4] was “inactive” each time.
With `COC(=O)CCCC1=CC2=CC(=O)C(C)(OC(=O)c3cccs3)C(=O)C2=CN1CCCCO` (configuration not stated), the Potency result in experiment [1], in [2], in experiment [3] and in experiment [4] was “inactive” each time.
In the case of `COC[C@@H](O)[C@@H](OC)[C@H](OC)[C@H](Cc1c(OC)cc(OC)cc1OC)OC`, the Potency result in experiment [1], in [2] and in experiment [4] was “inactive” each time.
For the compound `COCCN1C(=O)N[C@@H](c2cccc(F)c2)C(C(C)=O)=C1C`, the Potency entry in [1], in [2], in experiment [3] and in experiment [4] was “inactive” throughout.
Consider `COC(=O)[C@@H]1[C@@H](C)N(Cc2ccccc2)C(=O)N[C@H]1c1ccccc1`, for which the Potency result in experiment [1], in experiment [2], in experiment [3] and in experiment [4] was “inactive” throughout.
In the case of `CCC(=O)OC1(C)C(=O)C=C2C=C(CCCCNC(=O)OC(C)(C)C)OC=C2C1=O` (configuration not stated), the Potency entry in experiment [2], in experiment [5], in experiment [3] and in experiment [4] was “inactive” in each case.
As to `CC1(OC(=O)c2cnc3ccccc3n2)C(=O)C=C2C=C3CCCN3C=C2C1=O` (configuration not stated), the Potency entry in experiment [1], in [2], in experiment [3] and in [4] was “inactive” in each case.
In the case of `CCOC(=O)CN1C(=O)NC(c2cccc(C(F)(F)F)c2)C(C(C)=O)=C1C` (configuration not stated), the Potency entry in experiment [1], in [2], in experiment [3] and in experiment [4] was “inactive” in each case.
For the compound `COC(=O)C1=C(C(=O)OC)[C@@H]2N(C)c3ccccc3[C@@]23C[C@@H](C(=O)OC)N(S(=O)(=O)c2ccc(C)cc2)C3=N1`, the Potency result in experiment [1], in experiment [2] and in [4] was “inactive” each time.
With `CCN1C(=O)N[C@@H](c2ccccc2)[C@H](C(C)=O)[C@H]1C`, the Potency entry in experiment [2], in experiment [5], in [3] and in experiment [4] was “inactive” throughout.
For `COC(=O)CCCC1=CC2=C(c3ccccc3)C(=O)C(C)(OC(=O)C3CCCC3)C(=O)C2=CN1C1CC1` (configuration not stated), the Potency result in experiment [1], in experiment [2] and in experiment [4] was “inactive” in each case.
As to `CCOC(=O)NN=C1C[C@@H](O)[C@@H](O)[C@@H]2[C@H]3C(=O)N(C4CCCCC4)C(=O)[C@@H]3CC[C@@H]12`, the Potency entry in experiment [2], in [5], in [3] and in experiment [4] was “inactive” each time.
On to `COC/C=C/C1=CC2=CC(=O)C(C)(OC(=O)c3cnc4ccccc4n3)C(=O)C2=CN1CC(C)C` (configuration not stated), for which the Potency entry in experiment [1], in [2], in experiment [3] and in experiment [4] was “inactive” in each case.
For `CC1(OC(=O)CCc2ccccc2)C(=O)C=C2C=C(c3ccc(C#N)cc3)N(Cc3ccccc3)C=C2C1=O` (configuration not stated), the Potency result in [1], in experiment [2] and in experiment [4] was “inactive” each time.
For the compound `COCCN1C(=O)N[C@@H](c2ccccc2)[C@H](C(=O)OC)[C@H]1C`, the Potency entry in experiment [1], in experiment [2], in [3] and in experiment [4] was “inactive” in each case.
`C=CCOC(=O)N[C@@H](c1ccc(Br)cc1)C(C(C)=O)C(C)=O`: the Potency entry in experiment [1], in experiment [2], in [3] and in experiment [4] was “inactive” throughout.
`CC1(OC(=O)C2CCCC2)C(=O)C=C2C=C(c3ccsc3)N(CCCCO)C=C2C1=O` (configuration not stated): the Potency entry in experiment [2], in experiment [5], in [3] and in experiment [4] was “inactive” each time.
As for `CC#CCN1c2ccccc2[C@]23C[C@@H](C(=O)OC)N(S(=O)(=O)c4ccc(C)cc4)C2=NC(C(=O)OC)=C(C(=O)OC)[C@H]13`, the Potency in experiment [2] is 1690 nM (active).
Consider `CCOC(=O)CCCNC(=O)N1CCc2nc(-c3ccccc3)c3c(c2C1)CO[C@@H](C)C3`, for which the Potency entry in experiment [1], in experiment [2], in experiment [3] and in [4] was “inactive” in each case.
With `COC(=O)CCC(=O)OC1(C)C(=O)C2=CN(CC3CC3)C(c3ccc(OC)cc3)=CC2=C(Br)C1=O` (configuration not stated), the Potency entry in experiment [1], in [2], in experiment [3] and in [4] was “inactive” throughout.
Consider `CC[C@@H](C)CN1C(=O)N[C@@H](c2ccccc2)C(C(=O)OC)=C1C`, for which the Potency result in [2] and in experiment [5] was “inactive” each time.
With `CCCCC1=CC2=C(c3ccco3)C(=O)C(C)(OC(=O)c3ccc(OC)cc3)C(=O)C2=CN1C1CC1` (configuration not stated), the Potency result in experiment [1], in experiment [2], in [3] and in experiment [4] was “inactive” in each case.
Consider `CCOC(=O)CN1C(=O)N[C@@H](c2cccs2)C(C(C)=O)=C1C`, for which the Potency result in experiment [2], in experiment [3] and in experiment [4] was “inactive” throughout.
Consider `C=CCN1C=C2C(=O)C(C)(OC(=O)CCC(=O)OC)C(=O)C=C2C=C1C1CC1` (configuration not stated), for which the Potency result in experiment [2], in experiment [5], in [3] and in experiment [4] was “inactive” throughout.
Consider `COc1ccc(NC(=O)N2CCc3nc(COc4ccccc4)c4c(c3C2)CO[C@@H](C)C4)cc1`, for which the Potency entry in experiment [2], in [5], in experiment [3] and in [4] was “inactive” each time.
Regarding `NCCC[C@@H](CC(=O)N[C@@H]1CCCC[C@H]1C(=O)N[C@H](CC(=O)N[C@@H](CCC(=O)O)CC(=O)O)Cc1c[nH]c2ccccc12)NC(=O)C[C@H](Cc1ccccc1)NC(=O)[C@@H]1CCCC[C@H]1N`, the Potency result in experiment [6], in experiment [7], in experiment [8] and in experiment [9] was “inactive” each time.
Regarding `COC(=O)[C@@H]1C[C@H]1[C@@H](NS(=O)(=O)c1ccc(-c2ccccc2)cc1)c1ccccc1`, the Potency entry in experiment [6] and in experiment [7] was “inactive” in each case.
As to `CCCCC1=CC2=CC(=O)C(C)(OC(=O)CC)C(=O)C2=CN1C1CCCCC1` (configuration not stated), the Potency entry in experiment [2], in experiment [5] and in experiment [4] was “inactive” throughout.
For `O=C(NCc1ccccc1)[C@@H]1C[C@H]1[C@@H](NP(=O)(c1ccccc1)c1ccccc1)c1ccccc1`, the Potency entry in experiment [6] and in [7] was “inactive” in each case.
On to `COC(=O)CCCC1=CC2=CC(=O)C(C)(OC(=O)c3cccs3)C(=O)C2=CN1c1ccccc1` (configuration not stated), for which the Potency entry in [2] and in [4] was “inactive” in each case.
Take `COC(=O)C1=C(C(=O)OC)[C@@H]2N(C)c3ccccc3[C@@]23C[C@@H](C(=O)OC)N(C(=O)COCc2ccccc2)C3=N1`: the Potency entry in experiment [2], in experiment [3] and in experiment [4] was “inactive” throughout.
On to `CC(C)C[C@@H](CC(=O)N[C@H](CC(=O)N[C@@H]1CCCC[C@H]1C(=O)N[C@H](CC(=O)N[C@@H](CCC(=O)O)CC(=O)O)Cc1ccccc1)C(C)C)NC(=O)[C@@H]1CNCC[C@H]1N`, for which the Potency entry in experiment [7], in [9] and in experiment [10] was “inactive” throughout.
For the compound `COC(=O)C1=C(C(=O)OC)[C@@H]2N(C)c3ccc(OC)cc3[C@@]23C[C@@H](C(=O)OC)N=C3N1`, the Potency result in [2], in experiment [5], in experiment [3] and in experiment [4] was “inactive” throughout.
`NCCC[C@@H](CC(=O)N[C@@H]1CCNC[C@H]1C(=O)N[C@H](CC(=O)N[C@@H](CCC(=O)O)CC(=O)O)Cc1ccccc1)NC(=O)C[C@H](Cc1ccccc1)NC(=O)[C@@H]1CCCC[C@H]1N`: the Potency entry in [6], in experiment [7], in experiment [8], in experiment [9] and in experiment [10] was “inactive” each time.
